This note sets out measurements from PubChem BioAssay AID504332 (National Center for Advancing Translational Sciences (NCATS), 2011).

Molecules are shown by their SMILES. Out of some 350,000 compounds screened, about 31,000 (8.9%) were called active. Another 15% or so got no clear call; they are omitted. Calls come from the whole dose curve; as a rule, active = well fitted inhibition curve with a large enough effect; inconclusive = small, poorly fitted or top-dose-only effect; inactive = no such curve, though single readings can be large or run the other way. The list comes from a sample in which actives are over-represented; it also holds similar structures and randomly drawn compounds. A call without a number means that no potency is given here.
Potency is the fitted concentration of half-maximal effect.

The target in the assay is Histone-lysine N-methyltransferase EHMT2 (Homo sapiens) (UniProt Q96KQ7). In words: qHTS Assay for Inhibitors of Histone Lysine Methyltransferase G9a. Note: nearly all actives have a fitted effect of over 75% in size. The conditions noted are these: G9a H3K9 monomethylation, AlphaScreen, 2 h; series mostly up to 59 µM. In outline: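 AlphaScreen read-out: biotin-H3K9 peptide (500 nM) methylation by 20 nM enzyme with 20 uM SAM, 2 h at room temperature after 15 min compound preincubation; anti-monomethyl H3K9 antibody plus donor/acceptor beads, 10 min dark.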
Chain of Histone-lysine N-methyltransferase EHMT2 (Homo sapiens) (Q96KQ7 913-1193 limits assumed): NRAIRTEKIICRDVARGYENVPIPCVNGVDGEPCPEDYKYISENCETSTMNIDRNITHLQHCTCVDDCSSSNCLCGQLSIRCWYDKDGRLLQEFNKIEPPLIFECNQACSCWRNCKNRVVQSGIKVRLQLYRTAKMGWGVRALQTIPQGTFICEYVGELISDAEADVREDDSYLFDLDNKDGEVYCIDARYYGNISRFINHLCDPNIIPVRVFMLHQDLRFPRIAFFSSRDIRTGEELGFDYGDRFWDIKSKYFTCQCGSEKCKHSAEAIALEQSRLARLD
(Quantitative high-throughput screening tests each substance at several concentrations.)
With `CCN(CC)CCCNC(=O)c1c(O)c2cc(F)cc3c2n(c1=O)C(C)CC3` (stereo unspecified), the Potency result is “inactive”.
Take `Cc1cc(C)cc(NC(=O)CSc2nc(=O)n(CCN3CCOCC3)c3c2CCC3)c1`: the Potency entry is “inactive”.
For the molecule `Cc1cc(C)nc(SCC(=O)c2ccc(Cl)cc2)n1`, the Potency entry is “inactive”.
Regarding `C=CCn1c(SCC(=O)NCCCO)nc2sc3c(c2c1=O)CCC3`, the Potency entry was “inactive”.
In the case of `Cc1ccc(/C=C2/SC(=S)N(CCC(=O)NCCCN3CCOCC3)C2=O)cc1`, the Potency entry was “inactive”.
Regarding `CCc1ccc(C(=O)N2CCN(S(=O)(=O)c3sc(C(=O)O)c(C)c3C(=O)O)CC2)cc1`, the activity, negative = inhibition was 10.3% [at 2.33 µM] (inactive).
Take `O=S(=O)(Oc1ccccc1C(=S)N1CCOCC1)c1ccc(Cl)cc1`: the Potency was 31.6 µM (active).
`COc1ccc(OCC(=O)NNC(=O)c2ccc(-c3ccccc3)cc2)cc1`: the Potency is 79.4 µM (active).
On to `Cc1cc(NC(=O)CSC2=NS(=O)(=O)c3cc(Cl)ccc3N2)no1`, for which the Potency entry is “inactive”.
Take `COc1ccc(NC(=O)c2ccc3nc(CCc4ccccc4)oc3c2)c(OC)c1`: the Potency result was “inactive”.
Take `CCNC(=O)c1cnn(-c2ccccc2)c1-c1ccccc1`: the activity, negative = inhibition was -1.29% [at 102 µM] (inactive).
Regarding `Cc1ccc(C)c(N2CCN(C(=O)C3CCC(CNS(=O)(=O)c4cccs4)CC3)CC2)c1` (stereo unspecified), the Potency result is “inactive”.
Consider `O=C(COc1ccccc1O)NC1CCCC1`, for which the Potency result is “inactive”.
As to `O=C(c1cc2ccccc2o1)N1CCN(S(=O)(=O)c2ccc(Cl)s2)CC1`, the activity, negative = inhibition was 0.973% [at 2.33 µM] (inactive).
For the molecule `O=C(CCNC(=O)c1ccc([N+](=O)[O-])cc1)NC1CCCCC1`, the Potency result is “inactive”.
For `O=C(CSc1nnnn1C1CCCC1)N1CCCCC1`, the Potency entry was “inactive”.
On to `Cc1nn(C)c(C)c1NS(=O)(=O)c1ccc(OC(F)(F)F)cc1`, for which the activity, negative = inhibition is -1.93% [at 102 µM] (inactive).
For `Cc1cccc(C(=O)N2CCCN(C(=O)c3cccc(C)c3)CC2)c1`, the activity, negative = inhibition was -5.03% [at 12.7 µM] (inactive).
As to `Cn1c(=O)[nH]c(=O)c2c1nc(N1CCN(C(c3ccccc3)c3ccccc3)CC1)n2CCO`, the Potency result was “inactive”.
Same read-out and setting: the entry for `Cc1ccc(-n2nnnc2CNC(=O)c2ccccc2C)cc1C` is “inactive”; for `CC1CCCC(NC(=O)COC(=O)[C@@H]2CC(O)CN2S(=O)(=O)c2ccc3c(c2)OCCO3)C1C` (stereo partly specified) it is “inactive”; for `CCc1ccc2oc(-c3ccc(NC(=O)c4cc5ccccc5o4)cc3)nc2c1` it is “inactive”.
Regarding `O=c1onc(-c2c(F)cccc2F)n1-c1ccccc1Cl`, the Potency entry is “inactive”.
Regarding `COc1ccc(Nc2oc(-c3ccccc3Cl)nc2C#N)cc1`, the Potency result is “inactive”.
The same measure, in the same setting: with `Cc1ccc(NC(=O)c2c(NC(=O)CCC(=O)O)sc3c2CCCCC3)cc1` the figure was 28.2 µM (active).
Same read-out and setting: with `CCOC(=O)c1ccc(N2C(=O)c3[nH]nc(-c4ccccc4)c3C2c2ccc(C(C)C)cc2)cc1` (stereo unspecified) the entry was “inactive”.
Consider `COc1cccc(OCC(O)CN2CCN(CCO)CC2)c1` (stereo unspecified), for which the Potency entry is “inactive”.
As for `CSc1cccc(NC(=O)CN2C(=O)CCc3cc(S(=O)(=O)N4CCCCC4)ccc32)c1`, the Potency entry was “inactive”.
In the case of `Cc1ccc(S(=O)(=O)N2CCCCC2)cc1C(=O)N(C)CC(=O)Nc1cccc(F)c1`, the Potency result is “inactive”.
Regarding `Cc1ccc(NCc2n[nH]c(=S)n2-c2ccccc2)cc1Cl`, the Potency is 22.4 µM (active).
Regarding `Cc1ccc([N+](=O)[O-])cc1S(=O)(=O)N1CCCN(C)CC1`, the Potency is 56.2 µM (active).
Regarding `Cn1cc(CNC(=O)c2ccc(OC3CCN(Cc4ccccn4)CC3)cc2)cn1`, the Potency result was “inactive”.
In the case of `COc1ccc(OCC(=O)N2CCN(C(=O)COc3ccccc3)CC2)cc1`, the Potency result was “inactive”.
For the molecule `COc1cc2c(=O)c(S(=O)(=O)c3ccc(C(C)C)cc3)cn(Cc3ccccc3C)c2cc1OC`, the Potency result is “inactive”.
Still for that read-out and setting: with `Cc1nn(C)c(Oc2ccccc2)c1[N+](=O)[O-]` the entry was “inactive”.
Same read-out and setting: with `Cc1nc(SCc2ccc(F)cc2)c([N+](=O)[O-])[nH]1` the figure was 25.1 µM (active).
As for `O=C(O)CCCN1C(=O)c2ccccc2Sc2ncccc21`, the Potency was 50.1 µM (active).
Consider `COc1ccc(NC(=O)CSc2nc3ncccc3[nH]2)c(OC)c1`, for which the Potency result is “inactive”.
With `Cc1cccc(CSc2nc3c(c(=O)n2C)SCC3)c1`, the Potency was 50.1 µM (active).
For `CC(C)c1nc(N2CCOCC2)c(C#N)c2c1COC(C)(C)C2`, the Potency entry was “inactive”.
As to `Cc1cccc(NC(=O)N2CCN(C)c3ncccc32)c1C`, the Potency result was “inactive”.
For `COc1ccc(NC(=O)CN(C)C(=O)c2n[nH]c3ccccc23)cc1`, the Potency result was “inactive”.
`CC(=O)NNC1=Nc2ccccc2N(C)C(C)C1` (stereo unspecified): the Potency is 31.6 µM (active).
On to `Cc1ccc(NC(=O)COC(=O)CNC(=O)c2ccc(Cl)cc2Cl)cc1S(=O)(=O)N1CCOCC1`, for which the Potency is 50.1 µM (active).
With `O=C(c1cnc(Cl)c(Cl)c1)N1CCN(S(=O)(=O)c2ccc(F)cc2)CC1`, the Potency result was “inactive”.
As to `COc1ccc(N(Cc2ccc(N(C)C)cc2)C(=O)c2ccc(S(C)(=O)=O)cc2)cc1`, the Potency is 12.6 µM (active).
Still for that read-out and setting: with `CCN(CC(=O)Nc1c(F)cccc1F)C(=O)C1CCC1` the entry was “inactive”; with `COc1ccc(CNC(=O)Cn2nnc(-c3ccc(S(C)(=O)=O)cc3)n2)cc1`, “inactive”; with `Cn1c(SCC(=O)N2CCCc3ccccc32)ncc(C(=O)Nc2ccc(F)cc2)c1=O`, “inactive”.
Turning to `Cc1cc(C)nc(Nc2ncn[nH]2)n1`, the activity, negative = inhibition was 11.3% [at 102 µM] (inactive).
`C=CCN1C(=O)C(Cc2ccc(OCC)cc2)SC1=Nc1ccc(C(=O)O)cc1` (stereo unspecified): the Potency entry is “inactive”.
In the case of `COc1ccccc1NC(=O)CSC1=Nc2ccccc2C2=NC(CC(=O)NCc3cccs3)C(=O)N12` (stereo unspecified), the Potency result was “inactive”.
`O=C(NCc1ccccc1)C(c1cccnc1)N(C(=O)c1csnn1)c1ccc(F)cc1` (stereo unspecified): the activity, negative = inhibition was 22.8% [at 102 µM] (inactive).
Take `CCCC(NCC(=O)Nc1ccccc1C(=O)NC1CC1)c1ccccc1` (stereo unspecified): the activity, negative = inhibition is -2.12% [at 102 µM] (inactive).
Take `CC(=O)c1cccc(Nc2ccc3cc(S(=O)(=O)N4CCC(C)CC4)ccc3n2)c1`: the Potency result is “inactive”.
As for `O=C(Nc1ccc(N2CCCCC2)cc1)c1cc(S(=O)(=O)N2CCOCC2)ccc1F`, the Potency is 17.8 µM (active).
For the molecule `COc1ccc(NC(=O)CSc2nnc(-c3ccccc3F)n2C2CC2)cc1S(N)(=O)=O`, the Potency is 44.7 µM (active).
For the molecule `Cc1ccc(-c2cnc(C3CC3)o2)cc1S(=O)(=O)Nc1cccc(C)c1C`, the activity, negative = inhibition was -9.84% [at 12.7 µM] (inactive).
For the molecule `CCOc1cccc(-c2nn3c(-c4ccccn4)nnc3s2)c1`, the Potency result was “inactive”.
On to `CC1(C)SC2c3ccccc3C(=O)N2[C@@H]1C(=O)NCc1ccco1` (stereo partly specified), for which the Potency entry is “inactive”.
`O=C(COC(=O)c1ccccc1)c1ccc2c(c1)OCCO2`: the Potency entry was “inactive”.
The same measure, in the same setting: the entry for `COc1ccccc1CNc1ccc(-c2nc(-c3ccccc3C)no2)cc1[N+](=O)[O-]` is “inactive”.
For `COc1ccc(NC(=O)C2CCCN(S(=O)(=O)c3c(C)[nH]c(=O)[nH]c3=O)C2)c(OC)c1` (stereo unspecified), the Potency entry was “inactive”.
Regarding `Cc1ccc(Cn2cc(CCC(=O)NCc3ccc(OC(C)C)cc3)c3ccccc32)cc1`, the Potency entry is “inactive”.
For the molecule `COCC1CCN(C(=O)C2CCC(=O)N(Cc3cccc(C(F)(F)F)c3)C2)CC1` (stereo unspecified), the activity, negative = inhibition is 15.3% [at 12.7 µM] (inactive).
Take `COc1ccc(C(=O)Nc2cc(C)ccc2NC(=O)COc2ccccc2)cc1`: the Potency entry was “inactive”.
Consider `N#Cc1cccc(NC(=O)CN2CCCCCC2)c1`, for which the Potency result is “inactive”.
For the molecule `OC(c1ccc(Cl)cc1)C(CN1CCOCC1)c1ccccc1` (stereo unspecified), the activity, negative = inhibition was -30.5% [at 2.33 µM] (inactive).
As for `Cc1n[nH]c(=O)n1-c1ccc(C(C)C)cc1`, the Potency entry was “inactive”.
With `N#Cc1cccc(CN2CCC(=O)N(CCO)CC2)c1`, the Potency entry was “inactive”.
Regarding `COCc1[nH][nH]c(=O)c1C=Nc1ccc(F)cc1F`, the Potency was 20 µM (active).
As to `CC(C)c1ccc(C2C(C#N)=C(N)Oc3c2oc(CO)cc3=O)cc1` (stereo unspecified), the Potency result is “inactive”.
For the molecule `CCC(CC)C(=O)N1CCN(c2cccc(C)c2C)CC1`, the Potency entry was “inactive”.
For `COc1cc(NC(=O)NCC2CCN(Cc3ccc(C)cc3)CC2)cc(OC)c1OC`, the Potency entry was “inactive”.
For the molecule `CC1(C)CC(=O)C=C(c2ccc3ncccc3c2)C1`, the activity, negative = inhibition was 6.31% [at 2.33 µM] (inactive).
For `CCOC(=O)c1c(NC(=S)NC(=O)/C=C/c2cccs2)sc(C)c1C`, the activity, negative = inhibition was 7.95% [at 102 µM] (inactive).
Consider `COc1ccccc1OCCCn1c(-c2ccc(Cl)cc2)nc2ccccc2c1=O`, for which the Potency result was “inactive”.
In the case of `O=C(Nc1cccc([N+](=O)[O-])c1)Nn1cnnc1`, the Potency result is “inactive”.
As for `O=C(Cn1c[n+](CC(=O)c2ccc([N+](=O)[O-])cc2)cn1)c1ccc([N+](=O)[O-])cc1`, the Potency entry was “inactive”.
Regarding `CN(C)c1ccc(/C=N/NC(=O)C(O)c2ccc(Br)cc2)cc1` (stereo unspecified), the Potency result is “inactive”.
In the case of `CC(=O)N1CCc2cc(Br)cc(S(=O)(=O)CCC(=O)NCCc3ccc(Cl)cc3)c21`, the Potency result is “inactive”.
Same read-out and setting: with `Cc1ccc(S(=O)(=O)Nc2nc3ccccc3s2)cc1[N+](=O)[O-]` the entry was “inactive”.
For `COc1ccc(S(=O)(=O)c2cn(C)c3cc(N4CCCCC4)c(F)cc3c2=O)cc1`, the Potency result is “inactive”.
Still for that read-out and setting: the entry for `CCOC(=O)c1cc2c(=O)n3ccccc3nc2n(CCCOC)c1=NC(=O)C(C)(C)Oc1ccc(Cl)cc1` is “inactive”.
As for `CC(Oc1cccc(Cl)c1)C(=O)Nc1ccc(S(=O)(=O)Nc2ncccn2)cc1` (stereo unspecified), the Potency was 35.5 µM (active).
For `O=C(c1cc(-c2ccc(F)cc2)on1)N1CCN(c2ccc(F)cc2)CC1`, the Potency result is “inactive”.
On the same count and under the same terms, with `Cc1nn(C(=O)c2ccoc2C)c(N)c1-c1ccccc1` the figure was 31.6 µM (active).
In the case of `Cc1cc(C2=NNC(=Nc3ccc(S(=O)(=O)N4CCOCC4)cc3)SC2)c(C)n1CC1CCCO1` (stereo unspecified), the Potency is 7.94 µM (active).
As for `COc1cc(NS(=O)(=O)c2ccc(NC(C)=O)cc2)cc(OC)c1`, the Potency entry was “inactive”.
Take `Cc1ccc(S(=O)(=O)N2CC(O)C[C@H]2C(=O)OCC(=O)Nc2ccc(N3CCOCC3)cc2)cc1C` (stereo partly specified): the Potency was 50.1 µM (active).
For the molecule `CC(=O)N1CCN(c2ccc(NCc3ccc(C(C)C)cc3)cc2)CC1`, the Potency is 14.1 µM (active).
In the case of `O=C(CCN1C(=O)C2C3CCC(C3)C2C1=O)Nc1ccc(Cl)cc1Cl` (stereo unspecified), the Potency entry is “inactive”.
For `Cc1ccc(Cl)cc1N1CCN(C(=O)c2cccn3c(=O)c4cc(Cl)ccc4nc23)CC1`, the Potency entry is “inactive”.
The same measure, in the same setting: the entry for `CCCN1CCN(CCCNC(=O)Cn2nc(CC)n3c(cc4occc43)c2=O)CC1` is “inactive”; for `CCOC(=O)C1CCC(CN(Cc2ccc(OC)cc2)S(=O)(=O)c2ccc(F)c(C(=O)Nc3cc(C)ccc3C)c2)CC1` (stereo unspecified) it is “inactive”; for `CC(C)(Oc1ccc(Cl)cc1)C(=O)OCC(=O)NCCc1ccc(S(N)(=O)=O)cc1` it is “inactive”.
